Assay outcomes from PubChem BioAssay.
The list is not random: actives were taken first. Their share in the collection is about 1.3%.
PREPL inhibitor = inhibitors of human prolyl oligopeptidase-like enzyme PREPL; Q4J6C6; recombinant PREPL, fluorescence polarization activity-based probe; inhibition, % at 5.96 µM; actives 0.68% (n = 320,000); in the data active means inhibition above about 43%;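 further: 0% = enzyme with DMSO and 100% = wells lacking enzyme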
UBC13 inh = inhibitors of human UBC13 polyubiquitin chain formation; TR-FRET; actives 0.47% (n = 330,000); AID 485273; inhibition, % at 20 µM; in the data active means inhibition above about 45%, passing the limit was not always enough; inconclusive means no clear call, values can overlap the other calls
Target sequence (P61088 whole entry, looked up): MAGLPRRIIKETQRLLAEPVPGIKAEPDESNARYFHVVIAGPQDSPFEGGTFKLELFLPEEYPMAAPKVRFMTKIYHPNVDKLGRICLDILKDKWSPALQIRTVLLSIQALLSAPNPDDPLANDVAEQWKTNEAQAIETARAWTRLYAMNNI
FID counter = displaces DNA intercalator in HCV helicase counter-screen. inhibition, % at 7.9 µM. actives 0.17% (n = 290,000). AID 1845. DNA fluorescent intercalator displacement, fluorescence; in the data active means inhibition above about 37%;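 further: 0% = vehicle and 100% = reference compound; higher means more ethidium bromide displaced from hairpin DNA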
MIN6 prolif = inducers of beta-cell replication in MIN6 cells; actives 0.29% (n = 330,000); proliferation, % at 10 µM; MIN6 cells proliferation, ATPlite luminescence, 48 h; cells starved in 0.2% serum; 100% = growth in 10% serum; AID 2380;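 active means compounds whose signal lies at least 3.5 SD above the mean of all wells on their plate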;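 further: 0% = DMSO-treated cells in low-serum medium and 100% = 10% serum control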
RAD54 branch = inhibitors of human RAD54 branch migration; AID 602329; inhibition, % at 10.4 µM; RAD54 Holliday junction branch migration, FAM/BHQ fluorescence; Q92698; actives 0.14% (n = 360,000);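 active means mean normalized replicate activity at least 40 and at least half of replicates scoring 40 or more; inconclusive means only one of the two criteria met; inactive means mean below 40 and under half of replicates reaching 40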;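 further: 0% = median of neutral control wells and 100% = median of positive control wells; inhibitors cause a drop in the FAM fluorescence signal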
RAD52 anneal inh = blocks human RAD52 DNA annealing | P43351 | recombinant RAD52 DNA annealing, FRET fluorescence | actives 0.46% (n = 360,000) | AID 651710 | inhibition, % at 18.7 µM;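 active means every replicate showing at least 50% inhibition; inconclusive means mean inhibition at least 50% but not in every replicate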
Target sequence (P43351 whole entry, looked up): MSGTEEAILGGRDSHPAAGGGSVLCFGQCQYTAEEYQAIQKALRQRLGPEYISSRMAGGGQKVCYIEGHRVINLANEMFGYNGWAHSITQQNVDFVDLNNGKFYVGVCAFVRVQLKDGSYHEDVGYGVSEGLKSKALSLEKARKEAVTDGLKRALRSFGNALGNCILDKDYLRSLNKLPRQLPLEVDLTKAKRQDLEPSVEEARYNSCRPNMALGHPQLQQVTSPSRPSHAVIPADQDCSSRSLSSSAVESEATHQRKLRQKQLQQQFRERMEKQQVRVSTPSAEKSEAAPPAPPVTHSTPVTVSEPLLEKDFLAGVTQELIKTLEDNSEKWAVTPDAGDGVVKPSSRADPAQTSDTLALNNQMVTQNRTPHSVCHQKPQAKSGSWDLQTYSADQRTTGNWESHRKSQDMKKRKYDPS
DNA binding = binds DNA, flagging false Rad54 inhibitor hits; shares compounds with RAD54 branch; Acridine orange-DNA displacement, fluorescence polarization, 20 min; AC50, µM (series often up to 35 µM), without a hit: top-dose activity change, negative = DNA binding; actives 8% (n = 460); AID 651673;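 active means signal drop giving an AC50 within twice the top valid tested concentration of each sample, actives reach about 35 µM in these data; inactive means activity opposite to expected, plus the rest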;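 further: polarization loss reports compound binding to salmon sperm DNA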
The depositor's hits bear a star; i = inactive; ? = inconclusive; / = no result given.

SMILES | PREPL inhibitor | UBC13 inh | FID counter | MIN6 prolif | RAD54 branch | RAD52 anneal inh | DNA binding
O=C(Nc1cccc(Cl)c1)c1cc(S(=O)(=O)N2CCOCC2)cs1 | -5.0 | 11.6 | -7.0 | -2.7 | 50.5* | -9.4 | -11.9%
CCN1CCN(CCCNC(=O)c2cc3c(=O)[nH]c4ccccc4c3s2)CC1 | -1.5 | 23.1 | 15.2 | -2.1 | 51.9* | / | -16.7%
Cc1noc(C)c1S(=O)(=O)Nc1ccc2c(c1)C(=O)N([C@@H](C)CO)C[C@H](C)[C@@H](CN(C)S(=O)(=O)c1ccc(F)cc1)O2 | / | / | / | / | / | -0.5 | /
Cc1nc2nc(C)c(C)nc2nc1C | / | / | / | / | 55.8* | -3.0 | 9.8%
c1ccc2c(c1)oc1c(Nc3ccc(CN4CCOCC4)cc3)ncnc12 | 6.0 | -2.6 | 5.4 | 1.9 | 54.1* | / | -23.4%
CCN(CC)CC(=O)Nc1cccc2c1C(=O)c1ccccc1C2=O | 4.3 | -28.6 | 17.5 | 1.8 | 70.4* | / | 2.0%
Cc1ccc(S(=O)(=O)Nc2ccc3c(c2)C(=O)N([C@H](C)CO)C[C@@H](C)[C@@H](CN(C)C(=O)CCCN(C)C)OCCCC[C@@H](C)O3)cc1 | / | / | / | / | 5.8 | 25.9 | /
Cc1cc(NCCCN(C)C)n2c(nc3ccccc32)c1C#N | 15.4 | 3.2 | 26.9 | -0.9 | 69.5* | 45.7 | -13.5%
C[C@H](CO)N1C[C@H](C)[C@@H](CN(C)Cc2ccccc2)OCCCC[C@H](C)Oc2ccc(NC(=O)Nc3ccc(F)cc3)cc2C1=O | / | / | / | / | 6.8 | 19.5 | /
CSc1nc(N)nc(SCC(=O)C(C)(C)C)c1C#N | -2.3 | -3.9 | 0.7 | -0.9 | -0.8 | / | /
Cc1c(CN(C)C)c2c(n1C)C(=O)c1ccc(Br)cc1-2 | 15.9 | -160.8 | 26.8 | -2.4 | 70.9* | / | i
CCCCN(CC)CCCNC(=S)Nc1ccc2nc(N3CCN(CC)CC3)cc(C)c2c1 | 25.0 | -1.2 | 52.0* | -5.8 | 71.3* | 89.7* | 0.4%
CNC(=O)C[C@H]1CC[C@@H]2[C@@H](COc3ccc(NC(=O)c4ccccc4OC)cc3C(=O)N2C)O1 | / | / | / | / | -1.3 | 10.4 | /
CC(C)(C)OC(=O)N1CCC(CC2CC(c3cccc(Br)c3)=NO2)(C(=O)NCC2CCCCC2)CC1 (stereo not given) | 6.5 | -9.8 | -35.8 | -8.2 | -3.9 | -9.7 | /
CC(C)N1CCc2c(sc(NC(=O)c3ccc4ccccc4c3)c2C(N)=O)C1 | 32.5 | 22.6 | 14.7 | -6.4 | -9.4 | i | /
CC(C)N1CCc2c(sc(NC(=O)c3ccc(C(=O)c4ccccc4)cc3)c2C(N)=O)C1 | 27.6 | 16.7 | 32.4 | -7.2 | 50.5* | -66.4 | -8.6%
OCCNc1nc(Nc2ccc(O)cc2)nc2ccccc12 | 17.6 | 7.3 | 4.5 | -2.2 | 52.3* | 47.5 | 7.8%
C[C@@H]1CN([C@@H](C)CO)C(=O)Cc2cc(NC(=O)Nc3ccc(F)cc3)ccc2O[C@@H]1CN(C)CC1CCCCC1 | / | / | / | / | -10.2 | 13.8 | /
CN1CCc2c(sc(NC(=O)c3ccc(S(=O)(=O)N4CCCC4)cc3)c2C(N)=O)C1 | 5.4 | -17.3 | -5.9 | 0.2 | -15.2 | -10.5 | /
CN(C)C(=O)c1cccc(-c2cnc3c(NC=O)cc(-c4ccccc4F)cn23)c1 | / | / | / | / | 3.6 | -54.9 | /
CCN1CCc2nc(NC(=O)c3ccccc3)sc2C1 | 1.3 | -12.0 | -0.6 | -2.6 | 2.4 | / | /
COc1ccc2cc3cc(C(=O)NCCCN4CCC(C)CC4)oc3nc2c1 | -2.8 | 6.3 | 16.9 | 2.1 | 58.3* | / | -20.0%
Cc1ccc2nc(C)cc(Nc3ccc4c(c3)OCCO4)c2c1 | 24.4 | 6.9 | -0.7 | -0.1 | 59.8* | / | -9.1%
O=C(C[C@@H]1CC[C@@H](NC(=O)Nc2cc(F)ccc2F)[C@H](CO)O1)NCc1ccc2c(c1)OCO2 | / | / | / | / | 3.0 | 4.7 | /
O=C(NCCCN1CCOCC1)[C@H]1N[C@H]2c3ccc(C4=CCCC4)c(=O)n3C[C@H]2[C@@H]1CO | / | / | / | / | 6.2 | -28.7 | /
SMILES | PREPL inhibitor | UBC13 inh | FID counter | MIN6 prolif | RAD54 branch | RAD52 anneal inh | DNA binding
C[C@@H](CN1C2=NC[C@H](Cc3ccc(O)cc3)N2C[C@H]1Cc1ccc(O)cc1)NC(=O)CCC1CCCCC1 | -22.5 | 44.2 | 12.5 | 1.4 | 12.4 | 11.8 | /
Cc1nc2ccccc2c2oc(C(=O)NCCCN3CCCC3=O)cc12 | -1.8 | -2.5 | -11.3 | -4.5 | 7.5 | -3.7 | /
COc1ccc(C#Cc2ccc3c(c2)O[C@@H](CN(C)C(=O)Nc2cccc(OC)c2)[C@@H](C)CN([C@H](C)CO)S3(=O)=O)cc1 | / | / | / | / | 3.6 | -49.1 | /
COC(=O)c1c(NC(=O)c2ccco2)sc2c1CCN(C(C)C)C2 | -3.6 | -0.7 | 12.1 | -1.2 | 61.8* | 30.5 | -8.7%
CC1CCN(CCCNC(=O)c2cc3c(Cl)nc4ccccc4c3s2)CC1 | -23.2 | 5.7 | 20.1 | -5.9 | 89.4* | 49.7 | -20.2%
CO[C@@H]1CC[C@H]2CCOc3ccc(C#N)cc3C(=O)N(C)C[C@H](C)C(=O)N(C)C[C@@H]1O2 | / | / | / | / | 5.4 | -5.0 | /
CCCN(CCC)CCCNC(=O)c1cc2cc3ccc(OC)cc3nc2o1 | -11.5 | 15.0 | 37.4* | -0.6 | ? | / | -18.3%
Nc1cc2c3c(cccc3c1)C(=O)N(CCN1CCCC1)C2=O | 29.1 | / | 32.8 | / | 89.7* | 3.4 | 27.9µM*
C[C@@H]1CN([C@H](C)CO)C(=O)Cc2cc(NS(=O)(=O)c3cccs3)ccc2O[C@H]1CN(C)Cc1ccc2c(c1)OCO2 | / | / | / | / | 1.1 | -8.7 | /
CNc1nc(Oc2ccc3sc(C)nc3c2)c2sccc2n1 | / | / | / | / | 2.5 | -2.3 | /
C[C@@H]1CCCCO[C@H](CN(C)S(=O)(=O)c2cn(C)cn2)[C@H](C)CN([C@@H](C)CO)C(=O)c2cc(NC(=O)Nc3ccc(F)cc3)ccc2O1 | / | / | / | / | -6.7 | 4.3 | /
Cc1nc2c(C)c(C)c(C)c(C)c2nc1C | -0.3 | 6.9 | -1.3 | 4.6 | -6.1 | 4.1 | /
CNC(C)C#Cc1ccc2oc3cccc(OC)c3c(=O)c2c1 (stereo not given) | -5.3 | 7.1 | -20.0 | -5.6 | ? | -5.3 | -13.7%
Cc1nc2c(C)cccn2c1C(=O)N/N=C/c1ccccc1[N+](=O)[O-] | 6.5 | -7.5 | -5.7 | -1.8 | / | -3.3 | /
C[C@@H]1CN([C@H](C)CO)C(=O)c2cc(NC(=O)CCC(F)(F)F)ccc2O[C@H]1CN(C)S(=O)(=O)c1ccccc1 | / | / | / | / | 10.2 | -3.0 | /
COc1cccc(C2=NCCc3cc4c(cc32)OCO4)c1OC | -6.4 | 5.0 | -1.2 | 0.0 | 2.6 | / | /
COc1ccccc1N(C(=O)c1snc(C(N)=O)c1N)C(C(=O)NCc1ccccc1)c1ccc(O)cc1 (stereo not given) | / | 7.2 | -32.2 | 0.0 | -2.6 | -14.0 | /
c1ccc(-c2nc(NCCCN3CCOCC3)c3ccccc3n2)cc1 | 7.8 | ? | 54.8* | -0.9 | ? | / | 5.9%
CCOc1ccc2nc(C)cc(Nc3ccc4c(c3)OCCO4)c2c1 | 19.1 | 15.0 | 16.4 | -3.7 | 58.1* | / | -10.6%
CN1CCN(CCCNC(=O)c2cc3c(-c4ccc(Cl)cc4)nn(C)c3s2)CC1 | -41.8 | 46.0* | 29.1 | -8.1 | 61.4* | 28.0 | 3.3%
c1ccc(-c2nc(NCCCn3ccnc3)c3oc4ccccc4c3n2)cc1 | 1.9 | 16.2 | 17.8 | -3.9 | ? | 49.6 | -15.2%
CCN(CC)CCCNC(=O)c1cc2c(-c3ccc(Cl)cc3)nn(C)c2s1 | -60.2 | 38.9 | 34.6 | -8.4 | ? | 45.2 | 5.6%
C(=C/c1nccc2c1[nH]c1ccccc12)/c1ccc2c(c1)OCO2 | / | / | 3.9 | / | 58.5* | -74.4 | -9.0%
